TIM10 inh: growth inhibitors of isogenic TIM10 control yeast, primary screen, counter-screen for tim10-1 yeast inhibitor project, luminescence, uHTS | S. cerevisiae TIM10 strain growth, BacTiter-Glo luminescence, 24 h | 330,000 compounds, 1.4% hits | inhibition, % at 10 µM;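 active means inhibition of 40% or more at the single tested concentration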;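 further: wild-type TIM10 isogenic control strain grown at permissive 25 °C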
NALP3 yeast inh: NALP3 inflammasome inhibitors in reconstituted yeast, primary screen, luminescence, uHTS | 330,000 compounds, 0.39% hits | Yeast reconstituted NLRP3/ASC/caspase-1, beta-gal luminescence, 24 h | inhibition, % at 10 µM;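 active means inhibition of 50% or more; inactive means inhibition below 50%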;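 further: plate controls were induced DMSO wells for no effect and uninduced yeast grown without galactose for full effect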
tim10-1 inh: growth inhibitors of tim10-1 mutant yeast, primary screen, luminescence, uHTS; 330,000 compounds, 2.2% hits; AID 463190, 2010; S. cerevisiae tim10-1 ts strain growth, BacTiter-Glo, 24 h; inhibition, % at 20 µM;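 active means inhibition of at least 40%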;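 further: mutant grown at 25 °C; 0% = DMSO wells with yeast and 100% = wells holding no yeast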
tim23-1 inh: growth inhibitors of tim23-1 mutant yeast, primary screen, luminescence, uHTS; S. cerevisiae tim23-1 growth, BacTiter-Glo luminescence, 24 h; inhibition, % at 20 µM; 330,000 compounds, 1.3% hits; AID 463212, 2010;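 active means growth inhibition of the mutant yeast at or above 50%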;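 further: temperature-sensitive mutant grown at 25 °C; plate controls were DMSO-treated mutant yeast for no effect and medium wells lacking yeast for full effect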
SKKanGAS inh: S. pyogenes SKKanGAS growth inhibitors in kanamycin, primary screen, streptokinase expression inhibitor project, SKKanGAS strain, BacTiter-Glo luminescence; 6 h; 300,000 compounds, 1.3% hits; inhibition, % at 7.5 µM;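 active means mean replicate score, as percent of positive control median, at least 50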;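 further: strain carries kanamycin resistance gene driven by streptokinase promoter and grows in 40 µg/ml kanamycin; loss of luminescence reflects streptokinase promoter inhibition or plain growth inhibition; 0% = median of DMSO wells and 100% = positive control at its reference dose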
tim10-1 confirm: growth inhibitors of tim10-1 mutant yeast, confirmation, single concentration, luminescence, S. cerevisiae; shares compounds with tim10-1 inh; S. cerevisiae tim10-1 ts strain growth, BacTiter-Glo, 24 h; inhibition, % at 20 µM; 7,400 compounds, 56% hits; AID 463213, 2010;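 active means inhibition of yeast growth at or above a set limit in either of two repeat tests at 20 µM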;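 further: tim10-1 mutant grown at permissive 25 °C to find synthetic lethal compounds; 0% = DMSO yeast wells and 100% = medium wells without yeast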
* = called active by the depositor; . = no result given. Shown are actives, neighbours in structure and some others; about 4.6% of the full set was active somewhere.

SMILES | TIM10 inh | NALP3 yeast inh | tim10-1 inh | tim23-1 inh | SKKanGAS inh | tim10-1 confirm
COc1cc(C(=O)n2cnc3ccccc32)c([N+](=O)[O-])cc1OC | 13 | 6 | 22 | 13 | 0 | .
Cc1nc2c3cc(F)ccc3n(Cc3ccccc3F)c2s1 | 26 | -34 | 42* | 14 | 11 | 13
CC(=O)n1cc(/C=N/NC(=O)c2ccc([N+](=O)[O-])cc2)c2ccccc21 | 6 | 14 | -1 | 19 | 6 | .
C=CCOC(=O)/C(=C\c1ccccc1)NC(=O)c1ccc(C)cc1 | 25 | -17 | 40* | 21 | 6 | 27
C[C@@]12C(=O)Nc3ccc(F)cc3C(=O)N1[C@H]1c3ccccc3OC[C@@H]1[C@@H]2c1ccccc1 | -1 | 1 | -3 | 46 | . | .
CN(CC(=O)Nc1ccc(C#N)cc1)Cc1ccc(Cl)cc1 | -1 | 30 | 8 | 25 | -2 | .
O=S(=O)(CCc1ccncc1)c1ccc(Cl)cc1 | -7 | -1 | 22 | 14 | -1 | .
COc1cc(-c2nnc(COC(=O)CSc3cc(C)c4ccccc4n3)o2)cc(OC)c1OC | 6 | 5 | 40* | 18 | -24 | 17
N=C1C(c2nc3ccccc3c(=O)[nH]2)=C(O)CN1CCc1ccccc1 | 12 | -4 | 41* | 9 | 8 | -14
Cc1[nH]n(C(N)=S)c(=O)c1N=Nc1ccc2ccccc2c1 | . | . | . | . | 25 | .
COc1ccc(-c2oc3ncnc(NCCN4CCOCC4)c3c2-c2ccc(OC)cc2)cc1 | 38 | 12 | 48* | 39 | 28 | 29*
O=C(Nc1cccc(C(F)(F)F)c1)N(Cc1ccc(Cl)cc1)CC(O)C(F)(F)F (configuration not stated) | 18 | 6 | 47* | 44 | 8 | 26
CC1(C)CC[C@]2(C(=O)O[C@@H]3OC(CO)[C@@H](O)[C@H](O)[C@H]3O)CC[C@]3(C)C(=CCC4[C@@]5(C)CC[C@H](O[C@@H]6OC(C(=O)O)[C@@H](O)[C@H](O)[C@H]6O)C(C)(C)C5CC[C@]43C)[C@@H]2C1 (some centres not stated) | 1 | -19 | 40* | 28 | . | 22
O=C(CN1C(=O)NC2(CCc3ccccc32)C1=O)Nc1ccccc1C(F)(F)F (configuration not stated) | 4 | 3 | -11 | 9 | . | .
O=C(Nc1ccnn1C1CCN(Cc2ccc(O)c(Cl)c2)CC1)C1CCCC1 | 10 | 6 | 13 | 4 | -16 | .
N#Cc1ccc(C(=O)NC23CC4CC(CC(C4)C2)C3)cc1 | 8 | 25 | 41* | 26 | -3 | 4
CCCCC(=O)Nc1cnc(NC(=O)c2cccs2)cc1C | -2 | 17 | -9 | 3 | 3 | .
O=C(Nc1ccc(Cl)c(Cl)c1)c1ccccc1 | -9 | 28 | 0 | -1 | . | .
COc1ccccc1Cn1c(-c2ccco2)nc2nc3ccccc3nc21 | 28 | 12 | 31 | 11 | 16 | .
COc1ccc(-c2csc(CCn3nc(C)cc3C)n2)cc1 | 25 | 4 | 41* | 27 | -1 | 35*
COc1ccc(C)cc1NC(=S)N1CCN(S(C)(=O)=O)CC1 | 0 | -1 | 1 | 1 | 4 | .
Cc1[nH]nc2c1C(c1ccc(-c3ccc(Cl)cc3)o1)C(C#N)=C(N)O2 (configuration not stated) | 22 | 15 | 34 | 34 | -1 | .
Fc1ccc(N/N=C/C=C/c2ccccc2)c(F)c1 | 10 | 16 | 69* | 28 | 3 | 49*
CN(C1=C(N2CCOCC2)C(=O)c2ccccc2C1=O)c1ccccc1 | 12 | 34 | 45* | 42 | 7 | 20
Cc1cnccc1CN(C)Cc1cn(C)nc1-c1ccc(Oc2ccccc2)cc1 | 28 | 22 | 40* | 36 | 14 | 14
C=CCn1c(C(CC)CC)nc2ccccc21 | 4 | -5 | 12 | 12 | 2 | .
COc1ccccc1CNC(=S)Nc1ccc(F)cc1 | 16 | -21 | 48* | 33 | 0 | 1
O=C(CCOc1ccccc1)Nc1ccccc1F | 12 | 25 | 15 | 11 | -1 | .

Bioassay records deposited in PubChem BioAssay by several laboratories.
